# TRb-SRC2 inh – qHTS for Inhibitors of the Interaction of Thyroid Hormone Receptor and Steroid Receptor Coregulator 2. Thyroid hormone receptor beta (Homo sapiens), P10828. TRbeta-SRC2 peptide binding, fluorescence polarization; receptor liganded with 1 µM T3. Potency, µM (titrated, usually from 106 µM), for inactives: at the top dose activity change, negative = inhibition, usual class: inhibitors. 280,000 compounds, 0.065% hits;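 note: plate controls were bound peptide for no effect and peptide without receptor for full effect; nearly all actives have a fitted effect of over 50% in size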
# Target sequence (P10828 whole entry, looked up): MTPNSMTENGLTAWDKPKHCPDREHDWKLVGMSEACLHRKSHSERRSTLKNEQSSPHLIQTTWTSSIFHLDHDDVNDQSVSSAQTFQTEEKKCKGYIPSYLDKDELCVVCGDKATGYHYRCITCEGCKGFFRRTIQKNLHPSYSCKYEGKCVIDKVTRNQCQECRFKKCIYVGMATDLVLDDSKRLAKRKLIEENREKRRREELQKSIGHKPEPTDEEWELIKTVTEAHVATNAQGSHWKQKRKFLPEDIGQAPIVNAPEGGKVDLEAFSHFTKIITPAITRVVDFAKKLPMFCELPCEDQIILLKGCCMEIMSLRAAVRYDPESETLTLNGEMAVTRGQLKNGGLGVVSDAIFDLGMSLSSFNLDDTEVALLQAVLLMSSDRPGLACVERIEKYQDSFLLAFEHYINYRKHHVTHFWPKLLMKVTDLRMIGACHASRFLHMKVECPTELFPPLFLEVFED
#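 A fluorescence polarization screen tested compounds at multiple concentrations against complex formation between 0.6 uM TRb ligand-binding domain and 20 nM Texas Red SRC2 peptide, with 1 uM T3 present; readout after 5 hr.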
# TexasRed fluor – Total Fluorescence Counterscreen for Inhibitors of the Interaction of Thyroid Hormone Receptor and Steroid Receptor Coregulator 2; 280,000 compounds, 0.29% hits; Potency, µM (top dose mostly 106 µM), without a hit: at the top dose fluorescence change, negative = quenching; AID 1479, 2009; TRb/SRC2 Texas Red total fluorescence interference; active = well fitted curve in either direction with a large enough effect; inconclusive = small, poorly fitted or top-dose-only effect
#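 Human TRβ ligand-binding domain (0.6 uM) and Texas Red SRC2 peptide (20 nM) in Tris buffer with 1 uM T3 and 5% DMSO were incubated with pinned compound for 5 hr at ambient temperature. Total fluorescence was computed as S + 2P (555/632 nm).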
# WRN helicase inh – qHTS for Inhibitors of WRN Helicase. Bifunctional 3'-5' exonuclease/ATP-dependent helicase WRN (Homo sapiens), Q14191. WRN helicase unwinding, fluorescent forked duplex, kinetic. Potency, µM (top dose mostly 114 µM), inactives show at the top dose activity change, negative = inhibition, actives largely listed as inhibitors. 360,000 compounds, 0.46% hits. AID 651768, 2012; note: nearly all actives have a fitted effect of over 55% in size
#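 Screening of the MLSMR collection measured strand separation of a quenched forked DNA duplex (100 nM) by 20 nM WRN with 2 mM ATP, all final. Compounds were preincubated with enzyme 15 min at room temperature.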
# BLM helicase inh – qHTS Assay for Inhibitors of Bloom's syndrome helicase (BLM); RecQ-like DNA helicase BLM (Homo sapiens), P54132; recombinant BLM DNA unwinding, fluorescence dequenching; Potency, µM (top dose mostly 56.1 µM), inactives show at the top dose activity change, negative = inhibition, most hits filed as inhibitors; 350,000 compounds, 0.2% hits; AID 2528, 2010;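 note: plate controls were vehicle for no effect and no enzyme for full effect; nearly all actives have a fitted effect of over 35% in size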
# RECQ1 inh-1 – qHTS Assay for Inhibitors of RecQ-Like Dna Helicase 1 (RECQ1); Potency, µM (titrated, usually from 57.3 µM), inactives show at the top dose activity, negative = inhibition, actives largely listed as inhibitors; AID 2549, 2010; RECQ1 DNA unwinding, red fluorescence kinetic read; 240,000 compounds, 0.54% hits; ATP-dependent DNA helicase Q1 (Homo sapiens), P46063;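 note: plate controls were vehicle for no effect and no enzyme for full effect; nearly all actives have a fitted effect of over 30% in size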
#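 50 nM RECQ1T1 preincubated 15 min with compound in Tris pH 8.0 buffer with MgCl2, DTT, Tween-20 and 2.5 ug/ml poly(dI-dC); started with 200 nM TAMRA/BHQ-2 forked duplex and 2 mM ATP. Unwinding read as fluorescence (525/598 nm), two reads 2 h apart.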
# APE1 inh – qHTS Assay for Inhibitors of the Human Apurinic/apyrimidinic Endonuclease 1 (APE1) | DNA repair nuclease/redox regulator APEX1 (Homo sapiens), P27695 | recombinant APE1, TAMRA/BHQ-2 abasic DNA cleavage fluorescence | 350,000 compounds, 0.35% hits | Potency, µM (doses to about 65.8 µM), for the others: at the top dose activity change, negative = inhibition, actives largely listed as inhibitors;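 note: plate controls were vehicle for no effect and reference inhibitor for full effect; nearly all actives have a fitted effect of over 55% in size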
# Target sequence (P27695 whole entry, looked up): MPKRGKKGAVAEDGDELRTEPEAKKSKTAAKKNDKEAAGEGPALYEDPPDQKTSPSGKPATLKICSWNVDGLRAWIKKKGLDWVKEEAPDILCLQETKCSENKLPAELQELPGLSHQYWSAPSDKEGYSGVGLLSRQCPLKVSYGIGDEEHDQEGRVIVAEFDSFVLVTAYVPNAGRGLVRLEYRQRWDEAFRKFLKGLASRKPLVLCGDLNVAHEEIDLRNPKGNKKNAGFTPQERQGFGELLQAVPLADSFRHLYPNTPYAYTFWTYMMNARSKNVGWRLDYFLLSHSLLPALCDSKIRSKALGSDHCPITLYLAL
#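 Compound pre-exposure to 0.75 nM APE1, 15 min at ambient temperature. Reaction initiated with 50 nM TAMRA/BHQ-2 THF substrate, read immediately in kinetic mode, 525 nm excitation, 598 nm emission.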
# RECQ1 conf – Confirmation qHTS Assay for Inhibitors of RecQ-Like Dna Helicase 1 (RECQ1). RECQ1 helicase DNA unwinding, fluorescence. shares compounds with RECQ1 inh-1. Potency, µM (series often up to 229 µM), without a hit: at the highest dose activity change, negative = inhibition, actives largely listed as inhibitors. 610 compounds, 28% hits; note: nearly all actives have a fitted effect of over 45% in size
# RECQ1 ADP FP – Counterscreen for RECQ1 Inhibitors: ADP Fluorescence Polarization Displacement Assay | ADP fluorescence polarization displacement counterscreen | AID 2711, 2010 | 530 compounds, 27% hits | Potency, µM (top dose mostly 228 µM), without a hit: at the top dose activity change, negative = inhibition, actives largely listed as inhibitors | shares compounds with RECQ1 inh-1; note: nearly all actives have a fitted effect of over 45% in size
# RECQ1 inh-2 – Confirmation qHTS Assay for Inhibitors of RecQ-Like Dna Helicase 1 (RECQ1) - Round 2 Cherry Picks; shares compounds with RECQ1 inh-1; recombinant RECQ1 DNA unwinding, red fluorescence; Potency, µM (series often up to 119 µM), without a hit: at the top dose activity, negative = inhibition, usual class: inhibitors; 1,100 compounds, 15% hits; AID 504841, 2011; note: nearly all actives have a fitted effect of over 50% in size
# The depositor's hits bear a star; i = inactive; u = inconclusive; x = no result shown; [ ] = dose if it differs, or a comment. An excerpt weighted towards active compounds, which were near 0.91% of everything screened. Unless noted, calls come from the whole dose curve; as a rule, active = well fitted curve in the direction sought with a large enough effect; inconclusive = small, poorly fitted or top-dose-only effect, or another doubt; inactive = no such curve, though single readings can be large; an effect the other way counts as inactive or inconclusive. Unless noted, % is set by controls: 0 for no effect and ±100 for the full control effect; potency is the fitted concentration of half-maximal effect.
SMILES,TRb-SRC2 inh,TexasRed fluor,WRN helicase inh,BLM helicase inh,RECQ1 inh-1,APE1 inh,RECQ1 conf,others
O=C(Cc1ccsc1)Nc1ccc(Cl)cc1Cl,x,x,-8%,-2%,x,-5%,x,
COc1ccc(-c2cnnn2-c2ccc(NC(=O)c3ccccc3OC)cc2)cc1,10%,0%,x,-3%,x,x,x,
COc1ncnc2c1NC1=C(S2)C(=NCCC(=O)O)CC(C)(C)C1,-4%,1%,u,u,u,u,x,RECQ1 inh-2=79µM*
CCCCCCC(=O)N(O)C1CC(=O)N(c2ccc(Br)cc2)C1=O (stereo unspecified),-7%,1%,0%,-3%,i,0%,x,
CCCCC(CC)C(=O)OCCOCCOCCOC(=O)C(CC)CCCC (stereo unspecified),1%[201 µM],-3%[201 µM],x,x,x,x,x,
CC1(C)N=C(c2ccc(Cl)cc2)C(=O)N1,0%,1%,7%,1%,35µM*,-1%,x,RECQ1 inh-2=u
CCc1ccc(N2C(=O)CN(Cc3sccc3C)C2=S)cc1,-6%,-2%,-8%,-12%,1.6µM*,-1%,-11%[114 µM],RECQ1 ADP FP=9%[91.9 µM];RECQ1 inh-2=-18%
Cc1cc(NS(=O)(=O)c2ccc(NC(=O)Cc3cccs3)cc2)no1,-2%,-6%,-6%,-3%,19%,-5%,x,
COc1ccc(/C=N/NC(=O)c2nn(-c3ccc(Cl)cc3)c(=O)c3c(N)scc23)cc1,-2%,-18%,-6%,-10%,u,u,x,
Cc1ccc(S(=O)(=O)/N=C2/NC(=O)/C(=C/c3ccc(Br)o3)S2)cc1,0%[53 µM],-6%[53 µM],u,-6%,u,u,x,RECQ1 inh-2=u
O=C(N1CCc2cc(S(=O)(=O)NC[C@H]3O[C@@H](n4ccc(=O)[nH]c4=O)[C@H](O)[C@@H]3O)ccc2C1)C(F)(F)F,x,x,-1%,x,x,x,x,
COc1ccc(NC(=O)CN(c2ccccc2)S(=O)(=O)N(C)C)cc1OC,3%,-6%,u,-2%,u,u,x,RECQ1 inh-2=u
Cc1ccc(C2(C)NC(=O)N(CC(=O)N3c4ccccc4NC(=O)CC3C)C2=O)cc1 (stereo unspecified),x,x,-7%,x,x,-8%,x,
O=C1c2ccccc2-c2onc3ccc(N4CCCC4)c1c23,40µM*,45µM*[fluorescent],22µM*,39%,14µM*,20µM*,x,RECQ1 inh-2=56µM*
COC(=O)C1=CC(C(=O)c2cccs2)=NN(c2ccc(OC)cc2)C1C(=O)OC (stereo unspecified),1%,-1%,-35%,-12%,u,-5%,x,RECQ1 inh-2=79µM*
O=S(=O)(c1ccc2nc(-c3ccco3)c(-c3ccco3)nc2c1)N1CCOCC1,-9%,6.3µM*[quencher],u,14µM*,32µM*,u,x,RECQ1 inh-2=15%
Cc1cccc(NC(=O)CN(C)S(=O)(=O)c2cccc3nsnc23)c1C,2%,2%,-1%,3%,-5%,-3%,x,
O=C(CCCN1C(=O)/C(=C\c2cccs2)SC1=S)NNC(=O)c1cccnc1,6%,-2%,3%,0%,2.8µM*,-5%,u,RECQ1 ADP FP=3%[91.9 µM]
COC(=O)c1ccccc1NC(=O)c1sc2nc(C)cc(C)c2c1NC(=O)c1ccccc1Cl,7%,-9%,x,-1%,x,x,x,
O=[N+]([O-])c1ccc(Cl)cc1Cl,5%,2%,x,x,-5%,2%,x,
O=C(NC(Cc1ccccc1)C(=O)O)/C(=C\c1cccc([N+](=O)[O-])c1)NC(=O)c1ccco1 (stereo unspecified),x,x,2%,-1%,x,38%,x,
Cc1ccc(C(=O)Nc2cccc3cccnc23)cc1Cl,2%,1%,x,-6%,x,x,x,
O=[N+]([O-])c1ccc(C=NNC(=S)Nc2ccc(F)cc2)cc1,x,x,-2%,x,x,x,x,
COc1ccccc1N1C(=O)CC(N2CCc3ccccc32)C1=O (stereo unspecified),u,-1%,-7%,-4%,u,u,x,RECQ1 inh-2=-5%
O=C(CNC(=O)c1ccc(S(=O)(=O)N2CCCC2)cc1)N/N=C/c1ccc(Cl)cc1Cl,-4%,3%,-33%[57.1 µM],3%,-6%,-3%,-7%,RECQ1 ADP FP=6%
SMILES,TRb-SRC2 inh,TexasRed fluor,WRN helicase inh,BLM helicase inh,RECQ1 inh-1,APE1 inh,RECQ1 conf,others
COc1ccc(/C=C2\SC(=N)N(c3nccs3)C2=O)cc1OC,13%,-19%,-25%[57.1 µM],-5%,-6%,-2%,x,
O=C(Cn1nc(C(=O)O)c2ccccc2c1=O)Nc1nc(-c2ccccc2)cs1,4%,-1%,-2%,-9%,i,-4%,2%,RECQ1 ADP FP=7%
COC(=O)c1cccc(C(=O)OC)c1,-6%[201 µM],-5%[201 µM],x,x,x,x,x,
C=CCNC(=O)c1onc(CSc2cccc(OC)c2)c1C(=O)O,2%,0%,7%,1%,-6%,1%,6%,RECQ1 ADP FP=u
CC1(C)CC(=O)/C(=C(\O)CCCN2C(=O)c3ccccc3C2=O)C(=NCC(=O)O)C1,-4%,-1%,-1%,0%,i,15%,-2%,RECQ1 ADP FP=2%
COc1ccc(CCNC(=O)CSc2ccc(-c3ccncc3)nn2)cc1,-5%,-1%,-4%,0%,i,-4%,x,
C/C=C1\COC(C(=O)NCCOCCO)(C(F)(F)F)C=C1C=C1CCCCC1 (stereo unspecified),-12%,-1%,x,0%,i,2%,x,
O=C(Nc1ccc(Cc2ccncc2)cc1)c1cc([N+](=O)[O-])ccc1N1CCOCC1,8%,-2%,1%,-3%,i,-2%,x,
